High-throughput results: PubChem BioAssay, National Center for Advancing Translational Sciences (NCATS)
FUS yeast rescue: FUS proteinopathy suppression in yeast; 0.24% of 390,000 active; AID 1347120; Potency, µM (top dose mostly 76.6 µM), most hits filed as activators; S. cerevisiae FUS-expressing, growth rescue, OD600, 24 h; also: nearly all actives have a fitted effect of over 55% in size
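Yeast expressing FUS under galactose induction, OD 0.005 in 2% galactose medium; compounds in a dilution series, 24 h at 30C. Growth rescue by absorbance at 600 nm; CP55940 positive control, DMSO negative.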
aSyn yeast inh: rescues yeast growth from alpha-synuclein toxicity | Yeast expressing alpha-synuclein, growth rescue, BacTiter-Glo, 24 h | Potency, µM (top dose mostly 46.1 µM), most hits filed as activators | 0.14% of 370,000 active; also: nearly all actives have a fitted effect of over 65% in size
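Rescue of yeast growth: cells expressing toxic alpha-synuclein, induced in galactose at OD600 0.02, incubated with compound 24 h at 30 C. ATP luminescence quantified growth; inhibitors of toxicity appear as activators.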
Abeta yeast res: A-beta toxicity reversal in yeast. yeast expressing A-beta42, growth rescue, OD600, 48 h; response scale: 0% DMSO, 100% iron-clioquinol control. Potency, µM (doses to about 46.1 µM), actives largely listed as activators. 0.063% of 410,000 active. AID 1347071; also: nearly all actives have a fitted effect of over 55% in size
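Growth rescue measured by 600 nm absorbance after 48 h yeast culture at 30 C with compound. Values normalized between DMSO and an equimolar ferric chloride plus clioquinol control.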
TDP43 rescue: inhibitors of TDP-43 toxicity in yeast; 1.8% of 410,000 active; Potency, µM (highest dose often 46.1 µM), usual class: activators; AID 652104; TDP-43 expressing yeast growth rescue, BacTiter-Glo, 24 h; also: nearly all actives have a fitted effect of over 50% in size
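Yeast expressing TDP-43 (pregrown in raffinose, seeded at OD600=0.02 in galactose medium) exposed to compounds 24 hr at 30 deg C. Growth read by BacTiter-Glo luminescence; rescue of toxicity appears as increased signal.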
Large screens that a line does not name were inactive. Compounds with a hit are over-represented: about 2.1% of the library has one in this group of screens. Calls follow the shape of the dose curve; as a rule, active = well fitted curve in the direction sought with a large enough effect; inconclusive = small, poorly fitted or top-dose-only effect, or another doubt; inactive = no such curve, though single readings can be large; an effect the other way counts as inactive or inconclusive.

COCc1cc(=O)[nH]c(SCCS(=O)(=O)c2ccc(C)cc2)n1	none
COc1ccc(NC(=O)c2cc(-c3cc(F)ccc3OC(C)C)n[nH]2)cc1OC	TDP43 rescue 35.5µM
COc1ccccc1NC(=O)c1ccc(-c2ccccc2[N+](=O)[O-])o1	TDP43 rescue 32µM
COc1cc2ccccc2cc1C(=O)NC1CCCCC1	none
COc1cccc2cc(C(C)=O)oc12	TDP43 rescue inconclusive
Cc1ccc(C(=O)NCC(=O)N(C)Cc2ccc(Cl)cc2Cl)s1	TDP43 rescue 8.9µM
CCC(c1nnnn1Cc1cccs1)N1CCN(c2nc3ccccc3s2)CC1 (stereo not drawn)	FUS yeast rescue inconclusive, aSyn yeast inh inconclusive, TDP43 rescue 16µM
CCc1ccc(CN(C)C(=O)c2cc(COc3cncc(Cl)c3)on2)cc1	none
Cc1cccc(N2CCN(c3nc4ccc(C)cc4n4cnnc34)CC2C)c1 (stereo not drawn)	TDP43 rescue 35µM (no result: aSyn yeast inh)
COc1ccc(CNC(=O)Cc2c(C)c3c(cc(C)c4c(C)c(C)oc43)oc2=O)cc1OC	none (no result: aSyn yeast inh)
COc1ccc(N2CCN(C(=O)c3cn(C)c4ccc(S(=O)(=O)N(C)C5CCCCC5)cc4c3=O)CC2)cc1	none (no result: aSyn yeast inh)
COc1ccc(-c2nn3c(-c4ccccc4)nnc3s2)cc1	FUS yeast rescue inconclusive, TDP43 rescue 14µM
C[C@H](NS(=O)(=O)OCC(Cl)(Cl)Cl)C1CC1c1ccccc1 (stereo partly drawn)	TDP43 rescue 22µM
COc1ccc([C@H]2CC(=O)C=C(c3cccc(C(C)C)c3)C2)cc1	none
CC(C)(C)C(=O)C(Cc1ccccc1Cl)n1cncn1 (stereo not drawn)	TDP43 rescue 7.1µM
CCNC(=S)N1CCN(c2ccc([N+](=O)[O-])cc2)CC1	none
Cc1ccc2c(c1C)NC(=O)CC2c1ccc(Cl)cc1Cl (stereo not drawn)	TDP43 rescue 35µM (no result: aSyn yeast inh)
O=C(Cc1ccc(F)cc1)c1ccc(O)cc1O	TDP43 rescue 13µM
COc1cc(/C=C/C(=O)c2ccc(C)cc2)ccc1OCC#N	TDP43 rescue 20µM (no result: FUS yeast rescue)
Cc1ccc(Cc2cnc(N3C(=N)SC(C)C3=O)s2)cc1 (stereo not drawn)	TDP43 rescue inconclusive
CCOC(=O)c1c(C)oc2nc(C)nc(NCc3ccccc3OC)c12	none (no result: aSyn yeast inh)
Cc1ccccc1-n1c(SCC(=O)Nc2ccc(Cl)cc2Cl)nc(O)cc1=O	none (no result: aSyn yeast inh)
O=C(Cc1ccc(S(=O)(=O)N2CCOCC2)s1)Nc1nc2c(s1)CCCC2	FUS yeast rescue 8.9µM
O=C(COc1ccc(Cl)cc1)NCc1ccc(F)cc1	TDP43 rescue 11.2µM
CC(C)Oc1ccc(F)cc1-c1cc(C(=O)NC2CCCCC2)[nH]n1	TDP43 rescue 15.8µM
COc1cccc(-c2nnc(-c3ccc(C)o3)o2)c1	none
CC1=C(C(=O)N2CCOCC2)CC(CC(=O)NC2CC2)C(=O)N1Cc1ccc(C(C)(C)C)cc1 (stereo not drawn)	none
CCC(C)[C@H](NC(=O)OC(C)(C)C)C(=O)N/N=C/C1=Cc2ccccc2OC1 (stereo partly drawn)	FUS yeast rescue 28µM
Brc1ccccc1C1CC(c2ccccc2)=Nc2ccccc2N1 (stereo not drawn)	TDP43 rescue 35µM
COc1ccc(N2CCN(CC(O)COc3ccc(C(C)(C)C)cc3)CC2)cc1 (stereo not drawn)	TDP43 rescue 13µM (no result: aSyn yeast inh)
CCCC(C(=O)c1ccccc1)n1cncn1 (stereo not drawn)	none
COc1ccc(NC(=O)CCS(=O)(=O)c2ccc3nc(C)sc3c2)cc1Cl	none (no result: aSyn yeast inh)
CCCCCCC(=O)Nc1ccc(C(=O)N/N=C/c2cccnc2)cc1	FUS yeast rescue 28µM
CN1C(=O)c2cccc3c(S(=O)(=O)Nc4cccc(C(=O)O)c4)ccc1c23	none (no result: aSyn yeast inh)
COc1ccc(S(=O)(=O)N2CCC(n3c(C(F)(F)F)nc4cccnc43)CC2)cc1OC	none (no result: aSyn yeast inh)
O=C(CCc1nc2cccnc2n1Cc1cccs1)Nc1cccc(C(F)(F)F)c1	Abeta yeast res inconclusive, TDP43 rescue 25.1µM (no result: aSyn yeast inh)
Cc1ccc(NC(=O)c2cc(C)n(-c3cccc(C)c3)c2C)cc1	TDP43 rescue inconclusive
CC(C)C1Nc2ccc(C(=O)O)cc2C2C=CCC21 (stereo not drawn)	TDP43 rescue 18µM
COC(=O)c1sccc1NC(=O)Nc1cc(OC)ccc1OC	TDP43 rescue 18µM
C[C@H](CO)N1C[C@H](C)[C@@H](CN(C)S(=O)(=O)c2ccc(Cl)cc2)Oc2ccc(NS(=O)(=O)c3ccccc3)cc2CC1=O	FUS yeast rescue 10µM
CC(=O)Nc1ccc(NC(=O)C2Cc3c(-c4cccc(C(C)=O)c4)ccnc3O2)cc1 (stereo not drawn)	none
CCOc1ccc(C(=O)/C=C/c2cc(OC)c(OC)c(OC)c2)cc1	none
C=C1c2nc3ccccc3n2C=C(c2ccc(C)cc2)N1c1ccccc1	TDP43 rescue 14µM (no result: FUS yeast rescue)
Cc1c(Cl)cccc1-n1ncc(C(=O)Nc2ccc3c(c2)OCCO3)c1C1CCN(C(=O)OC(C)(C)C)CC1	FUS yeast rescue inconclusive, TDP43 rescue inconclusive (no result: aSyn yeast inh)
CCc1cccc2sc(N3CCN(C(=O)c4cc5ccccc5cc4OC)CC3)nc12	none (no result: aSyn yeast inh)
N#C/C(=N\Nc1cccc(C(F)(F)F)c1)C(=O)c1ccsc1	TDP43 rescue 10µM
O=C(COC(=O)CCCOc1ccc(Cl)cc1Cl)NCc1ccc(F)cc1	Abeta yeast res inconclusive, TDP43 rescue 15.8µM
COC(=O)N1C(=O)[C@](c2ccsc2)(C(C)C)N1C(=O)OC	TDP43 rescue 20µM
CN(Cc1ccc(Cl)cc1Cl)C(=O)CNC(=O)c1ccco1	none
CC(C)(C)c1ccc(C(=O)Nc2cccnc2)cc1	TDP43 rescue 14µM
CCN(CC)C(=O)c1sc(NC(=O)c2nc3ncccn3n2)c(C(=O)OC)c1C	none (no result: aSyn yeast inh)
COc1cc(NC(=O)C2CCCN(S(=O)(=O)c3ccc(Cl)s3)C2)cc(OC)c1 (stereo not drawn)	none (no result: aSyn yeast inh, Abeta yeast res, TDP43 rescue)
COc1ccccc1NC(=O)c1ncn(-c2ccccc2)n1	TDP43 rescue inconclusive (no result: aSyn yeast inh)
Cc1nc(SC2CC(=O)N(c3ccccc3)C2=O)n[nH]1 (stereo not drawn)	TDP43 rescue 4.5µM
Cn1cc(S(=O)(=O)N2CCCC2)cc1C(=O)Nc1ccc(C(F)(F)F)cc1	none (no result: aSyn yeast inh)
O=C(Cc1ccccc1F)Nc1ccc(SC(F)F)cc1	none
